Assay outcomes: PubChem BioAssay, National Center for Advancing Translational Sciences (NCATS)
MARV entry inh – inhibitors of Marburg virus binding or cell entry; Marburg virus pseudotyped entry inhibition, cell reporter; Potency, µM (doses to about 37.8 µM), inactives show at the top dose activity change, negative = inhibition, hits mostly inhibitors; 1.8% of 300,000 active; AID 540276; calls by dose curve; tested in HEK293 cells; note: potency is the fitted concentration of half-maximal effect
VACV mCherry inh – inhibitors of vaccinia virus infection (mCherry reporter signal). Vaccinia virus mCherry reporter infection, fluorescence. Potency, µM (titrated, usually from 36.5 µM), for the others: at the top dose activity change, negative = inhibition, actives largely listed as inhibitors. 0.63% of 310,000 active. AID 720579; calls by dose curve; tested in A549 cells; note: potency is the fitted concentration of half-maximal effect; nearly all actives have a fitted effect of over 35% in size
Vaccinia Venus – inhibitors of vaccinia virus (Venus reporter) | Vaccinia virus Venus reporter expression, fluorescence | Potency, µM (titrated, usually from 36.5 µM), for inactives: at the top dose activity change, negative = inhibition, usual class: inhibitors | 0.46% of 330,000 active | AID 720580; calls by dose curve; tested in A549 cells; note: potency is the fitted concentration of half-maximal effect; nearly all actives have a fitted effect of over 30% in size
HCMV inh – blocks human cytomegalovirus replication. HFF cells, HCMV-luciferase reporter, 72 h; hits give low values. activity change, negative = inhibition, % at 57.5 µM. 4.5% of 410,000 active. AID 1259415; in the data active = activity change below about -60%; inconclusive = no clear call, values can overlap the other calls; inactive = above about -39%
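Two compound doses tested in HFFs infected with HCMV-luciferase, MOI 1 PFU/cell, 72 h at 37C. Lysate luminescence read with OneGlo; data normalized against buffer-only and 10uM Salinomycin inhibitor controls.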
HCV inh – blocks hepatitis C virus; Huh7.5.1 HCVcc-Cre infection, luciferase reporter, 44 h; Potency, µM (top dose mostly 41.8 µM), inactives show top-dose activity change, negative = inhibition, usual class: inhibitors; 3.4% of 340,000 active; AID 651820; active = well fitted inhibition curve with a large enough effect; inconclusive = small, poorly fitted or top-dose-only effect, or another doubt; inactive = no such curve, though single readings can be large or run the other way; note: potency is the fitted concentration of half-maximal effect
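Cells seeded at 1,000/well and cultured 4 h, then compounds added followed by HCVcc-Cre virus (~0.5 moi). After 44 h further culture, luciferase substrate was added, plates held 15 min at room temperature, and luminescence read for 15 sec.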
Lassa entry inh – inhibitors of Lassa virus binding or cell entry. Potency, µM (doses to about 37.9 µM), without a hit: at the highest dose activity change, negative = inhibition, usual class: inhibitors. 1.2% of 300,000 active. Lassa virus pseudotype entry inhibition, cell reporter. AID 540256; calls by dose curve; tested in HEK293 cells; note: potency is the fitted concentration of half-maximal effect; nearly all actives have a fitted effect of over 50% in size
The depositor's hits bear a star; i = inactive; ? = inconclusive; . = no result given; + = active, no number; [ ] = another dose, or the depositor's remark. Sampled rows, rich in hits. Any-hit rate of the full collection: about 7.8%. % is set by controls: 0 for no effect and ±100 for the full control effect.

SMILES	MARV entry inh	VACV mCherry inh	Vaccinia Venus	HCMV inh	HCV inh	Lassa entry inh
CC(C)c1ccc(NC(=O)CS(=O)(=O)c2cccc3nsnc23)cc1	.	-12%	-8%	-15	.	0%[46.1 µM]
COc1ccc2oc(=O)c(C(=O)NCCc3c(C)[nH]c4ccc(Br)cc34)cc2c1	-22%[46.1 µM]	-11%	-9%	-18	.	5%[46.1 µM]
COc1cc(CNCCCN2CCOCC2)cc(Br)c1OCC(=O)N1CCCCC1	?	.	.	24	?	-13%
CC(C)c1cc(C(C)C)c(S(=O)(=O)N2CCNCC2)c(C(C)C)c1	10µM*	?	-5%	-18	6%	?
COC(=O)c1cc(C(=O)N2CCN(c3cccc(C)c3C)CC2)cc([N+](=O)[O-])c1	4.5µM*	?	-24%	9	?	-23%
CCN(CC)CCC(C)OC(c1ccccc1)c1ccccc1 (centres undefined)	.	i	-18%	-23	6%	.
Cc1cc(O)c(C(c2ccc(F)cc2)N2CCCCC2)c(=O)n1Cc1ccco1 (centres undefined)	.	-8%	-6%	14	.	11%[46.1 µM]
CCc1ccc2nc(N(CCCN(C)C)C(=O)c3ccc(S(=O)(=O)N(C)C4CCCCC4)cc3)sc2c1	?	?	62%	-86*	-27%	?
Fc1ccc(CN2CCCCCCC2)cc1	8%	-13%	-13%	6	3%	0%
Cc1ccc(S(=O)(=O)Nc2cc(=O)[nH]c(SCc3ccccc3Cl)n2)cc1	?	-3%	?	-66*	?	?
Cc1nn(S(=O)(=O)c2ccccc2)c(C)c1Sc1ccc([N+](=O)[O-])cc1	?	-1%	-7%	-85*	-18%	-13%
CCSc1nnc(NC(=O)c2cccc(OCc3c(C)noc3C)c2)s1	?	.	.	-4	-22%	?
O=C(C[C@H]1C[C@H](C(=O)N2CCOCC2)[C@@]2(CCC3CCCC3)c3[nH]c4cc(-c5ccco5)ccc4c3CCN2C1=O)NCCc1ccccn1	0%	?	10µM*	-23	-22%	.
Cc1c(CCOC(=O)c2ccc([N+](=O)[O-])cc2)sc[n+]1CC(=O)c1ccccc1	-12%[46.1 µM]	-14%	-12%	7	-18%	-1%[46.1 µM]
Cc1cccc2c(=O)cc(CSCC(=O)Nc3ccc(Cl)cc3)[nH]c12	.	19%	-5%	-1	.	-3%[46.1 µM]
COCC(=O)Nc1cc(C(=O)N2CCc3sccc3C2)c2c(c1)nc(-c1ccncc1)n2C	.	-14%	-11%	.	.	.
Cc1c(CCOC(=O)CC23CC4CC(CC(C4)C2)C3)sc[n+]1Cc1ccccc1	13%	.	.	?	-8%	-17%
COc1ccc(-c2sc3cc(OC)c(OC)cc3c2C#CC(C)(C)O)cc1	.	-9%	-27%	-32	1.4µM*	.
CCn1c2ccccc2c2cc(NC(=O)N3CCOCC3)ccc21	5%	.	-12%	79	?	4%
Nc1c(Cl)ncnc1N/N=C/c1ccccn1	?	2.2µM*	?	-99*	?	2.5µM*
CCN1CCN(C(c2ccccc2Cl)c2c(O)cc(C)n(CCOC)c2=O)CC1 (centres undefined)	.	-8%	0%	0	.	-2%[46.1 µM]
COc1cc(C)c(CN2C[C@H](Sc3nc4ccccc4[nH]3)C[C@H]2C(=O)N(C)C)cc1C	.	i	-20%	.	.	.
CCc1ccc(/C=N/NC(=O)c2cc(-c3ccccc3OC)nc3ccccc23)s1	?	-17%	-8%	44	-22%	?
COc1ccccc1NC(=O)CSCC(=O)N1c2ccccc2CCc2ccccc21	?	-30%	?	-28	25µM*	-14%
C=CCOc1ccccc1CNc1ccc2c(c1)OCCO2	?	-26%	-15%	.	?	11µM*
O=C(Nc1ccccc1)c1cnc(N2CCN(Cc3cccc(C(F)(F)F)c3)C2=O)o1	.	.	.	59	.	.
O=C(c1cc(-c2ccccc2)nn1-c1ccccc1)N1CCN(S(=O)(=O)c2c(F)cccc2F)CC1	18%	i	-12%	-20	13µM*	?
CCOC(=O)c1c(CSc2ccccc2)n(C)c2cc(Br)c(OCC(O)CNC(CO)(CO)CO)cc12 (centres undefined)	?	-25%	?	-63*	?	?
CCN1CCN(C(=O)c2cnn(-c3ccc(F)cc3F)c2C2CCN(C(=O)OC(C)(C)C)CC2)CC1	.	-12%	-14%	+	.	-23%[46.1 µM]
